This passage reports inhibition results from ChEMBL document CHEMBL3433997, “St. Jude Leishmania screening dataset” (2016).

Common to all, as to assay type: functional
For test [1], the target named is Solute carrier family 2, facilitated glucose transporter member 1 (Homo sapiens) (UniProt P11166). Kind of test: ST_JUDE_LEISH: Cytotoxicity at 2uM final concentration against transgenic Leishmania Mexicana promastigotes LmGLUT1 that are glucose transport deficient and complemented with the human glucose transporter GLUT1. Activity is measured by DNA content using SYBR green in vitro.
Solute carrier family 2, facilitated glucose transporter member 1 (Homo sapiens), sequence (P11166 whole entry): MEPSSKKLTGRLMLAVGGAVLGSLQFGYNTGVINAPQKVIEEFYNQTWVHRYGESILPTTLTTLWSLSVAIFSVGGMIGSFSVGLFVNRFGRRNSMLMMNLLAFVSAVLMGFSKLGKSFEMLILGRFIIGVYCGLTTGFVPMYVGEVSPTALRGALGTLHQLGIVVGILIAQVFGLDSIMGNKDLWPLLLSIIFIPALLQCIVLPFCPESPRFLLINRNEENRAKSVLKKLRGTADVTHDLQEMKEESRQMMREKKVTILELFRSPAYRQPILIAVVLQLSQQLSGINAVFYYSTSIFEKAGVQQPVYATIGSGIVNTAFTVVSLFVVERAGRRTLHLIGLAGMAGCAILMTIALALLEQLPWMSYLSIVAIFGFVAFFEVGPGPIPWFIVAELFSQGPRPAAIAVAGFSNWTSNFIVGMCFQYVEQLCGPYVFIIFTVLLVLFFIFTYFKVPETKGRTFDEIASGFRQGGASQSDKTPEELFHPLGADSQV

Test [2] has as its target Hexose transporter 1 (Plasmodium falciparum) (UniProt O97467). Description: ST_JUDE_LEISH: Cytotoxicity at 2uM final concentration against transgenic Leishmania Mexicana promastigotes LmPfHT that are glucose transport deficient and complemented with the Plasmodium falciparum hexose transporter. Activity is measured by DNA content using SYBR green in vitro.
Test [3] deals with Glucose transporter (Leishmania mexicana) (UniProt O61059). Kind of test: ST_JUDE_LEISH: Cytotoxicity at 2uM final concentration against transgenic Leishmania Mexicana promastigotes LmGT2 that are glucose transport deficient and complemented with the L. Mexicana glucose transporter 2. Activity is measured by DNA content using SYBR green in vitro.

Consider `COc1ccc(-c2ccc(NC(=O)c3ccc(C#N)cc3)cc2)cc1CN1CCNCC1`, for which the inhibition (as a rule, the drop in the measured response relative to a control, in per cent) came out at 10.9% in test [1], 7.81% in test [2] and 5.48% in test [3].

With `O=C(CC1NC(=O)c2ccccc21)Nc1ccc(-c2cccc(-c3nc4cc(C(F)(F)F)ccc4[nH]3)c2)cc1` (stereo unspecified), the inhibition in test [1] stood at 1.2%; in test [2], 2.78%; in test [3], 0.79%.

`CN(C)c1ccc(-c2csc(C(=O)NCC3CCN(CC4CCCCC4)C3)c2)cc1` (stereo unspecified): the inhibition worked out at 2.79% in test [1], 0.77% in test [2] and 1.05% in test [3].

With `COc1cc2nc(NCCc3ccccc3)nc(N(C)Cc3ccccc3)c2cc1OC`, the figures for the inhibition in test [1], in test [2] and in test [3] were 5.11%, 5.4% and 2.95%, respectively.

With `CCCCN(CCCC)Cc1cc2ccccc2cc1O`, the figures for the inhibition in test [1], in test [2] and in test [3] were 3.46%, 4.13% and -0.3%, respectively.

`O=C(Nc1ccc(-c2nc3ccccc3[nH]2)cc1)c1ccc(S(=O)(=O)N2CCc3ccccc32)cc1`: the inhibition in test [1] turned out to be 2.92%; in test [2] it was 0.13%; in test [3], 3.39%.

In the case of `O=C(/C=C/c1ccc(C(F)(F)F)cc1)NCCCCCN1CCC(c2c[nH]c3ccccc23)CC1`, the inhibition in test [1] was -1.24%; in test [2] it was -1.37%; in test [3], 0%.

Take `CC(C)Oc1cccc(-c2ccc(C(=O)NCC3CCCN(Cc4cccc(C(F)(F)F)c4)C3)s2)c1` (stereo unspecified): the inhibition in test [1] was -1.06%; in test [2], -1.35%; in test [3], -3%.

`O=C(Nc1cccc([N+](=O)[O-])c1)N(Cc1ccc(Cl)c(Cl)c1)C1CCNCC1`: the inhibition in test [1] was determined as 5.08%; in test [2], 3.21%; in test [3], 3.8%.

As for `O=[N+]([O-])c1ccccc1/C=N/Nc1ccnc2ccc(C(F)(F)F)cc12`, the inhibition in test [1] is -0.59%; in test [2], 2.42%; in test [3], 0.08%.

`O=C(CNc1ccncc1)c1c[nH]c2ccccc12`: the figures for the inhibition in test [1], in test [2] and in test [3] were 0.52%, 2.3% and 0.74%, respectively.

For the molecule `C#CC[C@@H](NC(N)=O)C(=O)O`, the inhibition in test [1] was -0.51%; in test [2] it was 1%; in test [3], 0.41%.

`O=C(Nc1cccc(-c2ccc(-c3nc4cc(C(F)(F)F)ccc4[nH]3)s2)c1)c1cccnc1`: the results for the inhibition in test [1], in test [2] and in test [3] were 4.93%, 4.73% and 4.16%, respectively.

With `CN(Cc1ccncc1)C(Cc1ccccc1)C1CCN(Cc2ccc(O)c(Cl)c2)CC1` (stereo unspecified), the inhibition in test [1] is 1.88%; in test [2], 2.51%; in test [3] it was -0.31%.

`c1ccc2c(NCCc3c[nH]cn3)c3ccccc3nc2c1`: the inhibition worked out at 0.58% in test [1], 4.05% in test [2] and 2.23% in test [3].

On to `CCCC(=O)c1cnc2c(Oc3cc(Cl)ncn3)cccc2c1Nc1ccccc1C`, for which the inhibition in test [1] is 6.96%; in test [2], 4.84%; in test [3], 6.89%.

In the case of `CC(C)NCc1ccc(-c2cccc(NC(=O)c3cccc(Cl)c3)c2)cc1`, the inhibition came out at 17.7% in test [1], 12.9% in test [2] and 10.7% in test [3].

As to `Cc1cccc(C)c1OC(=O)CSc1nnc(-c2ccccc2O)o1`, the inhibition in test [1] amounted to 1.32%; in test [2], 2.43%; in test [3] it was 1.28%.

On to `S=C(NN=Cc1ccccn1)NC1CC2C=CC1C2` (stereo unspecified), for which the inhibition in test [1] was 10%; in test [2] it was 13.6%; in test [3], -1.49%.

Take `CN1CCc2cc(Br)c(O)cc2C1Cc1ccccc1Cl` (stereo unspecified): the inhibition in test [1] was -1.43%; in test [2] it was -1.61%; in test [3] it was -2.87%.

With `CC(C)CCN1CCC(Oc2cccc(NC(=O)c3ccc(C(F)(F)F)cc3)c2)CC1`, the inhibition in test [1] was 1.54%; in test [2], -0.13%; in test [3] it was 1.09%.

For the molecule `O=C(Nc1ccc(Br)c(Cl)c1)c1cc([N+](=O)[O-])cc2cn[nH]c12`, the inhibition in test [1] is -0.11%; in test [2] it was -0.77%; in test [3] it was 1.08%.

With `O=C(NCCN1CCCCC1)c1ccc(Nc2nccc(Nc3ccc(Oc4ccccc4)cc3)n2)cc1`, the inhibition in test [1] stood at 7.53%; in test [2], 8.31%; in test [3] it was 16.6%.

For `Cc1cccc2nc(-c3ccc(-c4ccc(NC(=O)Nc5ccc(F)c(F)c5F)cc4)s3)[nH]c12`, the inhibition in test [1] came out at 1.26%; in test [2] it was 0.06%; in test [3], 0.31%.

On to `CCCN1CCN(c2cc(NCC)c3c4c(onc24)-c2ccccc2C3=O)CC1`, for which the inhibition in test [1] was determined as 7.98%; in test [2], 8.22%; in test [3], 6.9%.

On to `C[C@H]1CN(Cc2cccc(-c3cc(CNC(=O)c4cccc(CC5CCN(C)CC5)c4)ccc3F)c2)CCN1C`, for which the inhibition in test [1] is 0.87%; in test [2] it was 0.27%; in test [3], -3.42%.

For `O=C(NC1CCN(CCC[C@]2(c3ccc(Cl)c(Cl)c3)CCCN(C(=O)c3ccccc3)C2)CC1)c1ccc(Cl)cc1`, the values for the inhibition in test [1], in test [2] and in test [3] were -0.59%, -1.27% and -2.33%, respectively.

Turning to `O=C(Nc1ccc(C(=O)OCC2CCCN3CCCCC23)cc1)c1ccc(Cl)c(Cl)c1` (stereo unspecified), the inhibition in test [1] was 0.06%; in test [2] it was -0.05%; in test [3], 0.18%.

In the case of `N=C(N)NCCCC(=O)NCC(N)=O`, the results for the inhibition in test [1], in test [2] and in test [3] were 5.44%, 8.67% and 2.28%, respectively.

On to `COc1ccc(CCC(C)(C)NCC(O)c2cccc(C(F)(F)F)c2)cc1` (stereo unspecified), for which the inhibition in test [1] came out at 3.28%; in test [2], 3.58%; in test [3], 5.12%.

Take `CN(CCCN(C)c1cc(NC(=O)c2ccc(F)cc2)ccn1)Cc1cccc(F)c1`: the inhibition came to 5% in test [1], 5.98% in test [2] and 4.86% in test [3].

As to `Cc1ccc2c(c1[N+](=O)[O-])N=NCC2Oc1ccccc1` (stereo unspecified), the inhibition in test [1] stood at 10.8%; in test [2], 9.1%; in test [3], 10.6%.

Consider `Cc1ccc(NC(=O)c2ccc(CN3CCCN(Cc4cccc(Cl)c4)CC3)cc2)cc1C`, for which the results for the inhibition in test [1], in test [2] and in test [3] were 3.09%, 3.31% and 2.64%, respectively.

As for `CCN(CC)Cc1cc(Nc2c3ccc(Cl)cc3nc3cccc(OC)c23)ccc1O`, the values for the inhibition in test [1], in test [2] and in test [3] were 7.41%, 11.1% and 5%, respectively.

Regarding `O=C(Cn1c(CCc2cccc(F)c2F)cc(=O)c2ccccc21)N(Cc1ccc(-c2ccc(C(F)(F)F)cc2)cc1)C1CCN(CCO)CC1`, the figures for the inhibition in test [1], in test [2] and in test [3] were 4.1%, 3.74% and 4.47%, respectively.

For `Nc1nc(Nc2cccc(O)c2)nc2ccccc12`, the inhibition in test [1] amounted to 6.67%; in test [2], 9.29%; in test [3] it was 1.22%.

In the case of `Cc1cc(OCCCN2CCC(NC(=O)c3ccc(Br)cc3)C2)c2ccccc2n1` (stereo unspecified), the values for the inhibition in test [1], in test [2] and in test [3] were 24.3%, 19.2% and 13.4%, respectively.
